Screens as filed in PubChem BioAssay.
MITF primary – human MITF inhibition, primary screen; O75030; AlphaScreen MITF homodimerization, bead proximity signal; inhibition, % at 2.6 µM; hit rate 0.91% among 650,000; in the data active means inhibition above about 50%;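 further: 0% = vehicle wells with protein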
Target sequence (O75030 whole entry, looked up): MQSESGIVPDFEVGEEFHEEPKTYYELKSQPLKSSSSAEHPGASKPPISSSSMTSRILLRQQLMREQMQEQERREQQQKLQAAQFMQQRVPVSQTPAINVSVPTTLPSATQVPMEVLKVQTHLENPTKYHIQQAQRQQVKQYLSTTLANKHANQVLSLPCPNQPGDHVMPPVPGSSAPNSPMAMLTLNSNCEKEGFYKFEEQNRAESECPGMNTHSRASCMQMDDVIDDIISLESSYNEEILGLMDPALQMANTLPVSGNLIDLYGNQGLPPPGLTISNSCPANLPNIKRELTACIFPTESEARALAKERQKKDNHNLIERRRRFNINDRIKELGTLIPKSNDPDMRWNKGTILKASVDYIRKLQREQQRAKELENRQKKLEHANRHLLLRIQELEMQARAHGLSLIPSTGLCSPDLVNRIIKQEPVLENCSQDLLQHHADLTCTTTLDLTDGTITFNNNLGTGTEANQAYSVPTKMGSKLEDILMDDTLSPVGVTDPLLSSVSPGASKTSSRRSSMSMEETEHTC
GPR151 activ – activators of human GPR151 | activation, % at 11.2 µM | PathHunter beta-arrestin GPR151 cells, luminescence | hit rate 1% among 650,000 | Q8TDV0; in the data active means activation above about 4.9%;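 further: 0% = median of compound wells and 100% = cells with positive control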
TEAD-YAP block – TEAD-YAP interaction inhibition. HEK-TIYL cells, TEAD-Gal4/YAP UAS-luciferase luminescence. inhibition, % at 9.12 µM. hit rate 1.4% among 640,000; in the data active means inhibition above about 32%;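 further: 0% = median of test compound wells and 100% = reference inhibitor wells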
FBW7 activator – activators of human E3 ligase FBW7; Q969H0; AlphaScreen FBW7–phospho-cyclin E peptide binding, activator screen; normalized activity (activation), % at 26.1 µM; hit rate 0.13% among 650,000; in the data active means normalized activity above about 1.9%;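 further: purified mutant Fbw7 with reduced substrate affinity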
The depositor's hits bear a star. Most compounds without a hit are left out; they make up all but 3.5% or so of the library.

SMILES	MITF primary	GPR151 activ	TEAD-YAP block	FBW7 activator
Cc1ccc(NC(=O)OC(C)(C)C)cc1F	10.9	1.5	-2.9	0.1
CCSc1nc(-c2ccccc2)c(NC(=O)c2ccco2)s1	11.4	-0.2	-10.1	1.9*
CCC(C)NC(=O)CN(CCc1ccccc1)S(=O)(=O)c1ccc(Br)cc1 (centres undefined)	7.4	0.9	0.5	0.5
CC(C)Oc1ccccc1/C=C1\SC(N2CCOCC2)=NC1=O	-0.6	1.1	39.5*	-0.4
COc1ccc(-c2c[n+]3c(n2-c2c(C)n(C)n(-c4ccccc4)c2=O)CCCCC3)cc1	-1.2	-0.1	3.6	-0.1
CCCCc1ccc(-c2nc(Nc3cc(Oc4ccc(F)cc4)cc([N+](=O)[O-])c3)c3ccccc3n2)cc1	15.5	1.0	-10.6	-0.1
COc1cccc2c1C(=O)c1c(O)c3c(c(O)c1C2=O)C[C@@](O)(C(=O)CO)C[C@@H]3O[C@H]1C[C@H](N)[C@H](O)[C@H](C)O1	43.5	-2.9	92.5*	-0.3
CC(=O)Nc1cccc(NC(=O)CSc2nc(Cc3ccccc3)nc3ccccc23)c1	-13.9	0.0	7.2	-0.1
CCOC(=O)c1c(NC(=O)C2C3C=CC(C3)C2C(=O)O)sc2c1CCC2 (centres undefined)	1.3	-0.7	18.8	0.0
O=C(CN1CCOCC1)N/N=C/c1ccc(Br)cc1	-20.9	-1.2	-9.9	0.1
O=S(=O)(c1ccc2oc3ccccc3c2c1)N1CCCc2ccccc21	-4.3	-0.6	59.2*	0.0
O=C(Cn1cnc2c(nnn2Cc2ccc(F)cc2)c1=O)N1CCOCC1	0.4	1.5	8.8	0.0
COc1cc(Nc2nc(NCCc3ccc(O)cc3)c3[nH]cnc3n2)cc(OC)c1OC	-8.3	-0.3	46.0*	-0.1
COc1cccc(-c2cc3nc4c(c(NCc5cccnc5)n3n2)CCC4)c1	-0.8	-0.6	42.2*	-0.1
COc1ccc(C(=O)/C(=C/N2C=CC=CC2=C(C#N)C#N)c2ccco2)cc1	13.7	-3.1	47.6*	0.1
COCCCNc1nc(CN2CCN(C(C)C)CC2)nc2ccc(C)cc12	11.8	0.7	0.7	0.2
c1ccc(Nc2nc(Nc3cnccn3)nc3c2ncn3-c2ccsc2)cc1	-11.0	-0.4	-37.2	0.0
COc1ccccc1NC(=O)CCN1CCN(CCO)CC1	19.8	-0.9	0.9	0.0
Cc1cc(C(=O)CN2C(=O)C3CC=CCC3C2=O)c(C)n1CC1CCCO1 (centres undefined)	-2.3	0.8	36.4*	-0.1
CCOC(=O)c1[nH]c(C)c(C(=O)c2ccc(C)cc2)c1C	6.3	1.3	33.8*	-0.1
CC(C)n1cnc2c(NCc3nc4ccccc4[nH]3)nc(Nc3ccc(N4CCOCC4)cc3)nc21	0.3	-0.6	56.8*	-0.2
Cn1c(-c2ccccc2)cn2cc(-c3ccc(F)cc3)nc12	6.2	-5.0	97.0*	-0.5
Cn1cccc1/C=C1\CCc2ccccc2C1=O	6.7	-8.0	63.9*	-0.5
C=CCNC(=O)CN(c1cc(OC)ccc1OC)S(C)(=O)=O	0.7	-1.2	-12.0	0.0
COc1ccc(CCNc2nc(SCC(=O)N3CCN(c4ccccc4)CC3)nc3ccccc23)cc1OC	9.7	0.6	35.5*	0.6
SMILES	MITF primary	GPR151 activ	TEAD-YAP block	FBW7 activator
Cc1cccc(NC(=O)CC(NCCO)C(=O)O)c1 (centres undefined)	-9.5	0.7	-6.3	0.2
CC1CN2c3ccccc3C(C)(C)C2(/C=C/c2ccc(N(C)C)cc2)NC1=O (centres undefined)	32.6	1.1	38.9*	-0.7
Cc1cccc(-n2ncc3c(N4CCN(c5ccccc5)CC4)ncnc32)c1	-3.6	-0.4	-7.5	0.1
COc1cc(/C=C2\SC(N3CCCC3)=NC2=O)ccc1O	-5.6	-0.7	2.3	0.1
O=C1CCCC2=C1C(c1cccc(Br)c1)NC(=S)N2 (centres undefined)	-4.0	-0.5	-1.7	0.0
O=C(CSc1nnc2ccc(-c3ccc(F)cc3)nn12)NCCc1ccccc1	-0.8	-1.5	-2.8	0.3
COc1cc(Cl)cc(C(c2c(C)[nH]c3ccccc23)c2c(C)[nH]c3ccccc23)c1O	-3.5	-0.4	-3.6	-0.1
Cn1c(SCC2CCCO2)nnc1-c1ccccc1O (centres undefined)	10.3	0.2	61.1*	0.4
O=C(NCc1ccncc1)c1ccc2cncc(-c3ccccc3)c2n1	4.0	-0.4	71.1*	-0.4
O=C(Nc1ccc(F)cc1)c1cccc(S(=O)(=O)N2CCCc3ccccc32)c1	8.9	1.3	39.9*	0.1
Cc1ccnc(NC(=S)NC(=O)c2ccccc2)c1	-3.4	0.6	33.8*	0.1
NC(=O)c1cccc2c1NC(c1cccc([N+](=O)[O-])c1)C1CC=CC21 (centres undefined)	14.3	0.2	-5.0	-0.5
O=C(N/N=C/c1ccc(O)c(O)c1O)C1COc2ccccc2O1 (centres undefined)	55.3*	-0.3	-2.5	-1.2
COc1cc(C(=O)Nc2cccnc2)ccc1OCc1c(Cl)cccc1Cl	6.6	1.7	39.0*	-0.1
COc1c(O)cc2c(c1O)[C@@H]1O[C@H](CO)[C@@H](O)[C@H](O)[C@H]1OC2=O	4.2	-1.8	-6.7	-0.2
COc1cc(NS(=O)(=O)c2ccc(OC)c(OC)c2)c(OC)cc1Cl	8.5	1.5	48.5*	0.1
O=C(CCC(=O)Nc1ccc2c(c1)OCCO2)Nc1ccc2c(c1)OCCO2	16.3	-2.0	0.7	0.0
CCOC(=O)c1ccccc1NC(=O)n1ncc2cc(Cl)ccc21	-1.7	-0.3	-9.2	-0.1
O=C(CN1CCC(c2ccncc2)CC1)Nc1nccs1	-3.7	-0.9	34.2*	-0.1
O=c1oc2ccccc2cc1-c1cn(-c2ccccc2F)c(=S)[nH]1	-3.5	-1.3	67.6*	0.0
COC(=O)c1cc2cccc(OC)c2oc1=O	-3.4	-1.0	-4.3	-0.3
Cc1ccc(C(=O)NCCn2cc(SCC(=O)NCC3CCCO3)c3ccccc32)cc1C (centres undefined)	3.8	0.8	32.7*	-0.3
C=CCNCCOCCOc1cccc(OCC)c1	13.4	1.3	-1.9	0.1
COc1ccc([N+](=O)[O-])cc1NS(=O)(=O)c1ccc(F)c(C(=O)O)c1	0.2	3.0	7.8	-0.1
Cc1ccc(CNC(=O)CSC2=Nc3ccccc3C3=NC(Cc4c[nH]c5ccccc45)C(=O)N23)cc1 (centres undefined)	-3.9	-0.3	5.7	-0.1
SMILES	MITF primary	GPR151 activ	TEAD-YAP block	FBW7 activator
O=C1C=CC(=NS(=O)(=O)c2ccc(C(=O)O)cc2)C=C1	55.6*	0.3	6.6	0.1
CN1CCC(N(C)Cc2cccc(Br)c2)CC1	34.5	0.4	-3.2	-0.2
CCc1c(C)nc2ncnn2c1N1CCCC(C(=O)Nc2nnc(C)s2)C1 (centres undefined)	-1.1	1.2	47.8*	-0.1
O=C(Nc1cccc(Cl)c1)c1ccc(CN2CCc3ccccc3C2)cc1	-18.8	-2.3	40.0*	-0.2
CCOC(=O)c1cnn(-c2nc3ccccc3[nH]2)c1N	16.3	-6.0	42.5*	-0.2
COc1ccc2[nH]c(C)cc(=S)c2c1	6.8	1.0	42.2*	0.0
